# Screens from PubChem.
# Exocytosis inh: lytic granule exocytosis inhibition; TALL-104 LAMP-1 surface exposure, flow cytometry; cells stimulated with thapsigargin and PMA; inhibition, % at 10 µM; 360,000 tested, 0.66% active;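 active = inhibition above about 55%, limit read from the data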
# ABHD5-PLIN5 inh: ABHD5-PLIN5 protein interaction inhibition; inhibition, % at 4 µM; 360,000 tested, 0.78% active; Split G. princeps luciferase complementation, luminescence, 4 h; Q00G26+Q8WTS1;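 active = inhibition above the mean inhibition across every tested compound plus 3 SD, cut at about 22% in these data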;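 note: 0% = DMSO only wells and the 100% control is not disclosed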
# Target sequence (Q00G26 whole entry, looked up): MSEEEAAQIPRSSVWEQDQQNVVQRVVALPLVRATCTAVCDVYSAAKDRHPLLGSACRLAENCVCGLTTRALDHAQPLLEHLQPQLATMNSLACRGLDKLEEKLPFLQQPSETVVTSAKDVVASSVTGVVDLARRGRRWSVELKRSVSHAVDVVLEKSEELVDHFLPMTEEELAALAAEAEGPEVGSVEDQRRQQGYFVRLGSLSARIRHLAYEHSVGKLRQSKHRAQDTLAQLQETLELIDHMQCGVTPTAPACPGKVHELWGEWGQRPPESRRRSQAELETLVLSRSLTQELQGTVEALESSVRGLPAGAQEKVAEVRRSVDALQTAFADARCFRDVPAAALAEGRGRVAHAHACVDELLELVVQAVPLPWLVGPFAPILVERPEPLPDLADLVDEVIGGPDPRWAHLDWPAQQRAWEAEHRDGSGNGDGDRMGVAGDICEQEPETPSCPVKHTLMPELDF
# Target sequence (Q8WTS1 whole entry, looked up): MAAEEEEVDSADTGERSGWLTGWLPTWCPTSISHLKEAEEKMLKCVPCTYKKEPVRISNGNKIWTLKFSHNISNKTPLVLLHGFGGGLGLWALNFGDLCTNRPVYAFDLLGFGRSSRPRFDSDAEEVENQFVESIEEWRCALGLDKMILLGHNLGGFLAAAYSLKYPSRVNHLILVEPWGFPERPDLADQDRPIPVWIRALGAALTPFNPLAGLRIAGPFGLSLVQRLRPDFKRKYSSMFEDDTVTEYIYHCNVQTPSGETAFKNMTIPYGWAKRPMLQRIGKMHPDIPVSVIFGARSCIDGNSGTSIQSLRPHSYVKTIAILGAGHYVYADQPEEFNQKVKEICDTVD
# Rce1 inhib: blocks yeast Ras-converting enzyme; yeast membranes, quenched prenylated peptide cleavage fluorescence; calls only; 290,000 tested, 0.27% active; AID 2563;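 active = fall in fluorescence gain of 50% or more versus controls, with final raw signal at or below 3038400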;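 note: plate controls were neutral control wells for no effect and wells lacking membranes for full effect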
# PfM18AAP inh: blocks P. falciparum M18 aspartyl aminopeptidase | inhibition, % at 7.35 µM | recombinant PfM18AAP, H-Glu-NHMec fluorogenic cleavage | AID 1822 | 290,000 tested, 1.2% active;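 active = inhibition above the campaign mean inhibition over all tested compounds plus 3 SD, cut at about 28% in these data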;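 note: 0% = plate median of test compound wells and 100% = 2 mM ZnCl2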
# Platelet DG rel: platelet dense granule release activity; human platelet-rich plasma, SFLLRN dense granule ATP release, luminescence; inhibition, %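 (compounds screened at 7.5 µM in platelet-rich plasma)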; 300,000 tested, 0.22% active;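 active = mean replicate score, as percent of positive control, at or above 50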
# Active calls of the source: *; i = inactive; . = no result given; + = active, no number; ! = a repeat was not active. An excerpt weighted towards active compounds, which were near 2.6% of everything screened.
SMILES,Exocytosis inh,ABHD5-PLIN5 inh,Rce1 inhib,PfM18AAP inh,Platelet DG rel
Cc1ccc(-c2ccc(/C=C3\SC(N4CCOCC4)=NC3=O)o2)cc1,60.0*,13.5,i,0.6,11.2
C#CCOCCOCCOCCNc1nc(N2CCN(C(=O)CCCCCCCCCCNC(=O)[C@@H](CCC(=O)O)n3cc(CCCCCN)nn3)CC2)nc(N2CCN(C(=O)CCCCCCCCCCNC(=O)[C@@H](CCC(=O)O)n3cc(CCCCCN)nn3)CC2)n1,-0.8,13.6,.,.,.
CN(C)C(CNC(C(=O)Nc1ccc([N+](=O)[O-])cc1Br)c1ccccc1)c1ccccc1 (configuration not stated),11.8,8.8,i,-3.6,-3.4
COc1ccc(OCCC(=O)OCC(=O)NC2CCCCC2)cc1,7.8,-4.6,.,.,.
CC(=O)N1CC2(C)CN(C(C)=O)CC(C)(C1)C2,-9.4,-3.5,i,0.1,-1.8
CCN1CCN(C2=C(NS(=O)(=O)c3ccc(C)cc3)C(=O)c3ccccc3C2=O)CC1,5.4,-6.9,i,31.4*,16.3
COc1cc(/C=N/NC(N)=O)ccc1OCC(=O)N1C(C)CCCC1C (configuration not stated),0.5,-0.6,i,-7.1,62.3*
O=C(c1ccccc1)N1CN2CN(C(=O)c3ccccc3)CC([N+](=O)[O-])(C2)C1,-3.9,2.4,i,-7.2,15.8
Cc1cccc(CCN2CCC(C(=O)c3ccc(NS(C)(=O)=O)cc3)CC2)n1,.,.,i,1.1,3.2
CC(C)(C)C(=O)Nc1sc2c(c1C#N)CCN(Cc1ccccc1)C2,-6.0,-7.6,i,28.6*,5.2
O=C1c2ccccc2C(=O)N1CCCCc1cn(C[C@H]2CC[C@@H]([C@@H]3CC[C@H](Cn4cc(CCCCN5C(=O)c6ccccc6C5=O)nn4)O3)O2)nn1,-1.4,6.5,.,.,.
O=C(/C=C/c1cccnc1)c1ccccc1O,-3.0,12.9,i,8.5,5.1
CCN(C(=O)Nc1cccc(Cl)c1)c1ccccc1,4.3,0.8,i,-1.6,5.1
Cc1cccc2sc(NNC(=O)c3cc(-c4cccs4)nc4ccccc34)nc12,12.8,4.5,i,31.4*,4.0
CCN(CC)S(=O)(=O)c1ccc(Cl)c(NC(=O)COC(=O)c2c(C)noc2C)c1,8.0,2.7,i,-6.4,-0.4
O=C(NCc1n[nH]c(=S)n1-c1ccccc1)c1ccc(S(=O)(=O)N2CCOCC2)cc1,-0.1,-3.4,i,11.1,-2.4
COC(=O)c1cc(Br)c(=O)n(CCc2ccccc2)c1,-2.7,4.3,i,5.7,-8.5
CCN(C(=O)CCc1nnc2ccc(NCc3ccco3)nn12)c1ccccc1,3.4,14.2,i,29.0*,11.4
Fc1ccc(-n2c(CN3CCCCC3)n[nH]c2=S)cc1,-2.8,-6.8,i,16.8,2.9
CN(C)CCCNc1cc(C(C)(C)C)nc2c(-c3ccc(Cl)cc3)cnn12,65.4*,8.4,i,1.2,3.7
COc1ccc(N=Nc2n(C)c3ccccc3[n+]2C)cc1,.,.,i,8.6,98.2*
COC(=O)c1sc2cc(=O)n(-c3cccc(C(F)(F)F)c3)nc2c1O,0.9,3.8,i,31.1*,7.2
Cc1ccc(/C=C/C(=O)c2ccccc2O)cc1,-2.9,20.6,i,-10.9,9.8
COc1cccc(C=C2Cc3ccccc3C2=O)c1,-2.8,22.6*,.,.,.
COc1ccc(CN2CCN(C(=O)c3cccs3)CC2)cc1Br,-1.4,-5.0,i,29.2*,4.9
SMILES,Exocytosis inh,ABHD5-PLIN5 inh,Rce1 inhib,PfM18AAP inh,Platelet DG rel
CC(C)(C)C1N=C(c2ccc3ccccc3c2)OC1=O (configuration not stated),63.9*,-5.8,.,.,.
CCCC(C(=O)O)n1c(O)c(C=C2N=c3ccccc3=N2)sc1=S (configuration not stated),-1.3,-6.1,i,29.9*,3.2
COc1ccc(Nc2nc(N)nc(CCl)n2)cc1,57.1*,-1.4,i,2.2,-11.5
CCCN1CCN(C(=S)Nc2ccc([N+](=O)[O-])cc2)CC1,-0.1,-2.7,i,4.5,-10.2
Cc1cc2cc3c(cc2nc1SCC(=O)N1c2ccccc2CC1C)OCO3 (configuration not stated),-0.2,-2.7,i,-1.9,5.1
O=C(O)c1cc(-c2ccc(/C=C3/SC(=S)N(Cc4ccccc4)C3=O)o2)ccc1Cl,90.0*,4.5,.,5.7,.
CCN(CC)CCCNC(=O)CCc1c(C)n(CC)c2cc(-c3ccccc3OC)nn2c1=O,-2.4,-3.0,+,-10.0,1.8
CCOC(=O)C1=C(c2ccccc2)N2CCN=C2S1,.,.,.,32.4*,.
COc1cc(/C=N/NC(=O)c2ccc(CSc3nc4ccccc4[nH]3)cc2)cc(OC)c1OC,-0.9,-1.5,i,-6.0,8.6
CC(C)(C)C(=O)C[n+]1ccc(C(N)=O)cc1,2.8,1.7,+,-7.4,2.8
Cc1ccc(C(=O)c2c3ccc(C(F)(F)F)cc3[n+]([O-])n2CCCC(N)=O)cc1,-4.6,-16.0,+,.,-0.5
CCOC(=O)NC(N(O)c1cccc(Cl)c1)C(Cl)(Cl)Cl (configuration not stated),-4.2,-14.8,i,31.2*,-5.9
CCCN1CCC(NC(=S)Nc2ccc([N+](=O)[O-])cc2)CC1,86.4*,-0.8,i,-4.6,-8.6
Cc1c(Cl)cccc1-c1ccc(C(=O)N2CCN(c3ccc([N+](=O)[O-])cc3)CC2)o1,58.4*,-1.7,i,5.5,-1.6
Cc1cc(C)nc(NC(=S)NC(=O)c2ccccc2F)n1,0.1,0.4,i,.,-7.5
O=C(c1ccc2c3n(nc2c1)-c1ccccc1CO3)N1CCCCC1,-5.7,0.2,i,.,20.1
COc1cc(C#Cc2c(-c3ccccc3OC)oc3ccccc23)cc(OC)c1,3.6,-6.7,.,.,.
COc1ccc(C(C)=O)cc1CSc1nnc(-c2ccc(Cl)cc2)n1-c1ccccc1,73.1*,8.4,i,-0.1,2.4
CCOC(=O)Nc1ccc(Oc2ccccc2)cc1,-0.1,0.1,i,7.9,-4.3
COc1cccc(CN2CCC2(C)C(=O)Nc2cccc3cccnc23)c1OC (configuration not stated),-3.4,-7.1,.,.,.
O=C(O)CCCN1C(=O)/C(=C\c2ccc(-c3nc4ccccc4s3)o2)SC1=S,76.2*,-4.7,i,13.3,-2.0
CCOC(=O)Cn1c(=NC(=O)CSC(C)=O)sc2ccccc21,1.9,-17.2,i,1.6,87.1*
C#CCOCCOCCOCCNc1nc(N2CCN(C(=O)CCCCCCCCCCNC(=O)[C@H]([C@@H](C)CC)n3cc(CCCCCN)nn3)CC2)nc(N2CCN(C(=O)CCCCCCCCCCNC(=O)[C@@H]([C@H](C)O)n3cc(C)nn3)CC2)n1,-7.7,40.9*,.,.,.
O=C(/C=C/c1ccco1)NC(=S)Nc1cccc([N+](=O)[O-])c1,1.1,22.6*,i,6.7,0.0
Oc1ccc(C=NNc2ccccn2)c(O)c1,-2.5,-8.6,.,.,.
O=C(Cc1ccccc1)Nc1ccc(S(=O)(=O)N2CCOCC2)cc1,-14.1,-17.9,i,-5.8,0.0
O=S1(=O)C=C(N2CCOCC2)c2ccccc21,2.9,5.8,i,-9.3,3.0
Nc1nc(SCC(=O)c2ccc([N+](=O)[O-])cc2)n[nH]1,0.2,0.2,i,4.4,-0.5
COc1cc(OC)cc(-n2nnnc2SCC(=O)N2CCCC2)c1,35.6,10.2,i,2.0,-1.3
